Source: PubChem BioAssay (EPA / NIEHS)
Records with an inconclusive call do not appear. Calls of active or inactive are those of the source. Rule for the calls, unless noted: active = hit-call score of the fitted dose curve at least 0.9, where 1 is the maximum; inactive = score below 0.9.

Key:
[1] = CCTE_Shafer_MEA_acute_cross_correlation_HWHM: CCTE's Neural Acute Assay for Cross Correlation at Half Width at Half Maximum, Shafer Lab (AID 2284026);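 note: percent change per well from pre-dose baseline in spike cross-correlogram half width; hits are a decrease in cross-correlogram half width relative to DMSO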;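 for outcome: spontaneous network firing of rat primary cortical neurons on multiwell microelectrode arrays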
Procedure, shortened: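 Primary rat cortical neurons on 16-electrode MEA wells; 40-min baseline on DIV 13 or 15, then 40-min recording with compound (0.03-40 uM) at 37 C. HWHM of spike cross-correlogram expressed as percent change from baseline per well, DMSO reference.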

[2] = CCTE_Shafer_MEA_acute_synchrony_index: CCTE's Neural Acute Assay for Synchrony, Shafer Lab (AID 2284027);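 note: network synchrony index of spontaneous spiking in primary rat cortical neurons on MEAs; fitted for loss of signal so actives lower synchrony relative to DMSO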
Procedure, shortened: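 Primary rat cortical neurons on 48-well MEAs, dosed at 0.03–40 uM on DIV 13 or 15. Spikes are recorded for 40 min at 37C before and after exposure, and synchrony index (0–1) is expressed as percent change from baseline per well.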

[3] = CCTE_Deisenroth_AIME_384WELL_CTox_Active: Cytotoxicity Assessment (CTOX) in CCTE's 384-well Estrogen Receptor Transactivation Assay with AIME metabolic competence (metabolism positive), Deisenroth Lab (AID 2284037; active = hit-call score of the fitted dose curve at least 0.9, where 1 is the maximum;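 note: chemicals first conditioned 2 h by alginate-bound induced rat liver S9 before cells; activity means signal loss indicating cell death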)
Procedure, shortened: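 VM7Luc4E2 breast cells received medium pre-incubated 2 h with chemical over alginate microspheres holding induced male Sprague Dawley rat liver S9; viability read 24 h later by protease-substrate fluorescence. Loss of signal, bidirectional fit, 0.002–200 uM.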

[4] = CCTE_Shafer_MEA_dev_firing_rate_mean: CCTE's Neural Network Formation Assay for Mean Firing Rate, Shafer Lab (AID 2284031)
Procedure, shortened: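 Primary rat cortical neurons on 48-well MEA plates, exposed from plating day 0 with dosing renewed on DIV 5 and 9. Mean well firing rate over active electrodes, recorded days 5, 7, 9, 12, summarised as trapezoidal AUC.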

[5] = CCTE_Shafer_MEA_dev_per_burst_spike_percent: CCTE's Neural Network Formation Assay for Percent of Spikes in a Burst, Shafer Lab (AID 2284032);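 for AC50: fitted as a decrease in burst spike percentage below DMSO baseline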
Procedure, shortened: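 Rat primary cortical neurons on 16-electrode MEA wells, dosed from plating day 0 for 12 days with renewal on DIV 5 and 9; spikes-in-bursts percentage averaged over bursting electrodes, collapsed as AUC across days 5, 7, 9, 12; loss direction versus DMSO.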

[6] = biological target: Estrogen receptor (Homo sapiens) (UniProt P03372); experiment: CCTE_Deisenroth_AIME_384WELL_LUC_Active: CCTE's 384-well Estrogen Receptor Transactivation Assay with AIME metabolic competence (ERTA luciferase; metabolism positive), Deisenroth Lab (AID 2284030; active = hit-call score of the fitted dose curve at least 0.9, where 1 is the maximum)
Procedure, shortened: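 Test chemicals (10-point series, 0.002 - 200 uM) were preincubated 2 hours with alginate-immobilized phenobarbital/beta-naphthoflavone-induced male Sprague Dawley rat liver S9; conditioned medium then went onto VM7Luc4E2 breast cells for 24 hour. Luciferase gain-of-signal fitted relative to 17beta-estradiol.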

[7] = biological target: Estrogen receptor (Homo sapiens) (UniProt P03372); experiment: CCTE_Deisenroth_AIME_384WELL_LUC_Inactive: CCTE's 384-well Estrogen Receptor Transactivation Assay without AIME metabolic competence (ERTA luciferase; metabolism negative), Deisenroth Lab (AID 2284038; active = hit-call score of the fitted dose curve at least 0.9, where 1 is the maximum;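 note: hits raise estrogen receptor luciferase signal so potencies reflect agonists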)
Procedure, shortened: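 Metabolism-negative mode: chemicals (10-point, 0.002–200 uM) held 2 h with alginate-water microspheres, then conditioned medium applied to VM7Luc4E2 cells for 24 h. Luciferase induction referenced to 17beta-estradiol.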

[8] = CCTE_Deisenroth_AIME_384WELL_CTox_Inactive: Cytotoxicity Assessment (CTOX) in CCTE's 384-well Estrogen Receptor Transactivation Assay without AIME metabolic competence (metabolism negative), Deisenroth Lab (AID 2284039; active = hit-call score of the fitted dose curve at least 0.9, where 1 is the maximum;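 note: cell viability via live-cell protease substrate cleaved to fluorescent probe; cells exposed 24 h to medium preincubated 2 h with alginate-water beads without S9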)
Procedure, shortened: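 VM7Luc4E2 cells, metabolism-negative arm: test chemicals (0.002–200 uM, 10 points) pre-incubated 2 h with alginate-water microspheres, then medium transferred to cells for 24 h. Viability read as protease-substrate cleavage to fluorescent probe; loss-of-signal, bidirectional fitting.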

[9] = biological target: Estrogen receptor (Homo sapiens) (UniProt P03372); experiment: CCTE_Deisenroth_AIME_384WELL_LUC_Shift: CCTE's 384-well Estrogen Receptor Transactivation Assay with AIME metabolic competence data shift (ERTA luciferase; difference in metabolism positive and negative), Deisenroth Lab (AID 2284041);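 note: shift is response with S9 minus without S9 so positive means metabolism raised ER signal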
Procedure, shortened: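 Here, parent compounds undergo 2 h phase I metabolism by PB/BNF-induced rat S9 before 24 h transactivation in VM7Luc4E2 cells; the curve models S9-positive minus S9-negative response over a 10-point series.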

[10] = CCTE_Shafer_MEA_dev_active_electrodes_number: CCTE's Neural Network Formation Assay for Number of Active Electrodes, Shafer Lab (AID 2284040; active = hit-call score of the fitted dose curve at least 0.9, where 1 is the maximum;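 for AC50: potency for loss of active electrodes versus DMSO so lower counts are hits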)
Procedure, shortened: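 Primary rat cortical neurons on 16-electrode MEA wells, exposed from day 0 through day 12 with compound renewed at DIV 5 and 9 feeds. Active electrodes (mean firing ≥5 spikes/min) counted at DIV 5, 7, 9, 12; trapezoidal AUC across days, loss-of-signal versus DMSO.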

Estrogen receptor (Homo sapiens), sequence (P03372 whole entry, looked up): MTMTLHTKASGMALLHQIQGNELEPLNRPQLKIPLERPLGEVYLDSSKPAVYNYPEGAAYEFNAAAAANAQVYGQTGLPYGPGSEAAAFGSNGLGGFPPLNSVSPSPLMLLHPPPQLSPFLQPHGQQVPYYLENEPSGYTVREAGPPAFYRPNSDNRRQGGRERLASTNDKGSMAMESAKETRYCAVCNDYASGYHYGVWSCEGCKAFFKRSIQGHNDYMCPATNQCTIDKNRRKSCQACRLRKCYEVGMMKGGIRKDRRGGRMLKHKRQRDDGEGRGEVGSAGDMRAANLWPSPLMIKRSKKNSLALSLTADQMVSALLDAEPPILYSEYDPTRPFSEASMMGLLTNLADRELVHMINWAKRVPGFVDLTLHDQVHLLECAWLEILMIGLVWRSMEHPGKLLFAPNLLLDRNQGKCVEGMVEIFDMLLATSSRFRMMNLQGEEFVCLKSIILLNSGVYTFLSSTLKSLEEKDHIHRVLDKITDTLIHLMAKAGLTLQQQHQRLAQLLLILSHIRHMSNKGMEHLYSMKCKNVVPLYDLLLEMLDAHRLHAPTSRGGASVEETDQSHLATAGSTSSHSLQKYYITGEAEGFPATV

With `OCC(CO)(CBr)CBr` the outcome [1] was “inactive”, the outcome [2] was “inactive” and the outcome [3] was “inactive”.
In the case of `CCCCc1oc2ccccc2c1C(=O)c1cc(I)c(OCCN(CC)CC)c(I)c1`, the outcome [2] is reported as “inactive”.
For `CN(CCO)S(=O)(=O)C(F)(F)C(F)(F)C(F)(F)C(F)(F)C(F)(F)C(F)(F)C(F)(F)C(F)(F)F`, the outcome [4] was “inactive” and the outcome [5] was “inactive”.
In the case of `COC(=O)C(F)(F)C(F)(F)C(F)(F)C(F)(F)C(F)(F)F`, the outcome [4] is reported as “inactive” and the outcome [5] is reported as “inactive”.
For `CCCCC=O`, the outcome [1] was “inactive” and the outcome [2] was “inactive”.
In the case of `O=P(O)(O)CCC(F)(F)C(F)(F)C(F)(F)C(F)(F)C(F)(F)C(F)(F)F`, the outcome [4] is reported as “inactive” and the outcome [5] is reported as “inactive”.
In the case of `COc1cc([N+](=O)[O-])ccc1N`, the outcome [6] is reported as “inactive”, the AC50 [3] is reported as 118 µM (active) and the outcome [7] is reported as “inactive”. The AC50 [8] was 100 µM (active) and the outcome [9] was “inactive”.
In the case of `Oc1c(Cl)cc(Cl)cc1Sc1cc(Cl)cc(Cl)c1O`, the AC50 [1] is reported as 9.62 µM (active) and the AC50 [2] is reported as 8.67 µM (active).
In the case of `CCCCCCCCCCCC`, the outcome [1] is reported as “inactive”, the outcome [2] is reported as “inactive” and the outcome [3] is reported as “inactive”. The AC50 [8] was 100 µM (active).
In the case of `CN(C)CCOC(c1ccccc1)c1ccccc1`, the outcome [2] is reported as “inactive”, the outcome [4] is reported as “inactive” and the AC50 [5] is reported as 10 µM (active). The AC50 [10] was 6.36 µM (active).
With `CCCCCCCCCCCCOS(=O)(=O)O` the AC50 [3] was 143 µM (active) and the AC50 [8] was 147 µM (active).
With `NC(C(F)(F)F)C(F)(F)F` the outcome [4] was “inactive”, the outcome [5] was “inactive” and the outcome [10] was “inactive”.
For `O=P(O)(O)CCC(F)(F)C(F)(F)C(F)(F)C(F)(F)C(F)(F)C(F)(F)C(F)(F)C(F)(F)F`, the outcome [4] was “inactive”, the AC50 [5] was 4.78 µM (active) and the AC50 [10] was 4.18 µM (active).
For `O=C(F)C(F)(F)C(F)(F)C(F)(F)C(F)F`, the outcome [4] was “inactive”, the outcome [5] was “inactive” and the outcome [10] was “inactive”.
For `Cc1cc(Cc2cc(C)cc(C(C)(C)C)c2O)c(O)c(C(C)(C)C)c1`, the AC50 [3] was 43.1 µM (active), the AC50 [8] was 41.8 µM (active) and the outcome [9] was “inactive”.
